NCOA3 inh – inhibitors of human steroid receptor coactivator 3 (SRC3) | Q9Y6Q9 | AID 588352 | inhibition, % at 3.6 µM | HEK293 GAL4-SRC3 luciferase reporter, luminescence | 0.17% of 360,000 active;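 active = inhibition above a per-campaign cutoff, the mean of all compounds plus 3 SD, cut at about 60% in these data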;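 also: 0% = DMSO-treated cells and 100% = gossypol-treated cells at 36 µM; higher means less SRC3-driven luciferase light from the GAL4 reporter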
NR5A2 inv ag – inverse agonists of human LRH-1 (NR5A2); HEK293T StAR-luciferase reporter, LRH-1 transfected, 24 h; inhibition, % at 3.6 µM; O00482; 0.13% of 360,000 active;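 active = inhibition above the mean inhibition of all tested compounds plus 3 SD, cut at about 73% in these data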;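 also: 0% = DMSO wells and 100% = reporter-only cells lacking LRH-1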
SRC2 inh – inhibits human steroid receptor coactivator 2; Q15596; HEK293 GAL4-SRC2 luciferase reporter, luminescence; inhibition, % at 9 µM; 0.17% of 370,000 active; AID 651957;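 active = inhibition above the mean inhibition of all tested compounds plus 3 SD, set per campaign, cut at about 52% in these data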;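 also: 0% = DMSO treated cells and 100% = cells given Gossypol at 36 µM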
NCOA1 inh – inhibits human SRC1 coactivator | HEK293 GAL4-SRC1 luciferase reporter, luminescence | inhibition, % at 3.6 µM | 0.12% of 360,000 active;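 active = inhibition above the campaign mean plus 3 SD, with each screening campaign given its own cutoff, cut at about 60% in these data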;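 also: 0% = DMSO treated cells and 100% = gossypol at 36 µM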
GalR3 antag – blocks the human galanin receptor 3; O60755; HEK293 GalR3-CNG cAMP membrane potential fluorescence; galR3 body fused to GalR1 C-terminus; inhibition, % at 3 µM; 0.44% of 360,000 active; AID 651719;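 active = inhibition above the screen-wide average plus 3 SD, cut at about 13% in these data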;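 also: forskolin and galanin both at EC90 stimulate the cells; cAMP rise reported by CNG channel membrane potential dye signal; 0% = forskolin plus galanin with DMSO and 100% = forskolin alone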
Target sequence (O60755 1-299 limits assumed): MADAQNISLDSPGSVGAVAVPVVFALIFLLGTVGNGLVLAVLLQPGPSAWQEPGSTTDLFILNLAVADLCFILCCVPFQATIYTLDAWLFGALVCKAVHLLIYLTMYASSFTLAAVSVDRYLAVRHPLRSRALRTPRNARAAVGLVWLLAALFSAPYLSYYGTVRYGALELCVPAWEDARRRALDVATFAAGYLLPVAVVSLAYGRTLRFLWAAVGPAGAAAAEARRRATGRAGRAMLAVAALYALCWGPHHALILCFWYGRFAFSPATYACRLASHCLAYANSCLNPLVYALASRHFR
COUP-TFII inh – blocks human COUP-TFII nuclear receptor; HEK293T NGFI-A luciferase reporter, luminescence; inhibition, % at 8.6 µM; 0.7% of 370,000 active; AID 686940;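 active = inhibition above a per-plate cutoff, mean inhibition of test wells between control levels plus 3 SD, cut at about 38% in these data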;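 also: cells cotransfected with COUP-TFII expression vector driving the NGFI-A reporter; 0% = median of COUP-TF2 test wells and 100% = reporter-only cells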
VP16 Luc counter – inhibits VP16 reporter, flagging COUP-TFII antagonist hits; HEK293 Gal4-VP16 luciferase reporter, luminescence; 25% of 2,500 active; shares compounds with COUP-TFII inh; AID 687007; inhibition, % at 8.5 µM; in the data active = inhibition above about 13%
COUP-TFII conf – COUP-TFII (NR2F2) inhibition, confirmation assay. shares compounds with COUP-TFII inh. HEK293 NGFI-A luciferase reporter, luminescence. inhibition, % at 8.5 µM. 45% of 2,500 active. AID 687008;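 active = mean inhibition over three repeats above a set limit taken from the earlier primary screen, cut at about 38% in these data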;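 also: 100% = cells given the luciferase reporter alone without the COUP-TF2 vector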
Starred values were filed as active, the others as inactive; . = no result shown. The list is not random: actives were taken first. Their share in the collection is about 1.1%.

SMILES | NCOA3 inh | NR5A2 inv ag | SRC2 inh | NCOA1 inh | GalR3 antag | COUP-TFII inh | VP16 Luc counter | COUP-TFII conf
CC(=O)OC1CC(OC2C(O)CC(OC3C(O)CC(OC4CCC5(C)C(CCC6C5CCC5(C)C(C7=CC(=O)OC7)C(O)CC65O)C4)OC3C)OC2C)OC(C)C1OC1OC(CO)C(O)C(O)C1O (stereo unspecified) | 82* | 98* | 38 | 84* | 34* | 74* | 36* | 65*
COc1ccc(-c2cc(-c3ccccc3)[n+](C)c(-c3ccccc3)c2)cc1 | 70* | 74* | -15 | 46 | -6 | 46* | 16* | 53*
COC(=O)C1=C(c2cccc(OC)c2OC)C[C@@H]2CC[C@H]1N2C(=O)NCCS(C)=O (stereo partly specified) | -10 | 8 | 6 | -17 | -2 | 2 | . | .
CCC(C)(O)C(=O)OC1C(=O)OC2CC3C(C)=CC(O)C(O)C3(C)C3C4(O)OCC23C1C(C)C4O (stereo unspecified) | 71* | 97* | 29 | 53 | -7 | 75* | 10 | 62*
COCCNC(=O)N1[C@H]2CC[C@@H]1C(C(=O)OC)=C(c1ccc(-c3ccccc3)c(F)c1)C2 | 26 | 25 | 18 | 21 | -2 | 50* | 3 | 32
O=c1[nH]c(O)c(/C=C2\C=NN=C2c2ccccc2)c(=O)[nH]1 | 13 | 4 | 0 | 7 | -3 | 4 | . | .
COC(=O)C1=C(c2ccc(OC(F)(F)F)cc2)C[C@@H]2CC[C@H]1N2C(=O)N1CCCC1 | 20 | 30 | 25 | 21 | -6 | 35 | . | .
O=C1C(=O)c2ccccc2-c2ccccc21 | 95* | 103* | 95* | 95* | 3 | 109* | 96* | 110*
C[C@]12CC[C@H]3[C@@H](CC[C@]4(O)C[C@@H](O)CC[C@]34C=O)[C@@]1(O)CC[C@@H]2C1=CC(=O)OC1 | 82* | 102* | 53* | 71* | 15* | 78* | 33* | 67*
O=C1NC2C(O)C(O)C(O)C(O)C2c2cc3c(c(O)c21)OCO3 (stereo unspecified) | 92* | 98* | 75* | 93* | -2 | 80* | 29* | 80*
CC1=CC2OC3CC4OC(=O)C=CC=CC(=O)OCCC(C)C(O)C(=O)OCC2(CC1)C4(C)C31CO1 (stereo unspecified) | 94* | 99* | 71* | 95* | -7 | 90* | 17* | 87*
COc1ccc(C[C@H]2NC[C@H](O)[C@H]2OC(C)=O)cc1 | 93* | 102* | 71* | 95* | 1 | 89* | 20* | 83*
C[C@]12CCC3C(CCC4=CC(O)CC[C@@]43/C=N/O)C1(O)CCC2C1=CC(=O)OC1 (stereo partly specified) | 71* | 98* | 50 | 78* | 15* | 75* | 37* | 68*
C=CCn1c(O)c(C(CC)=NCCc2c[nH]c3ccccc23)c(=O)[nH]c1=O | 7 | 6 | 8 | 0 | 2 | 2 | . | .
Oc1ccc(CC2CC3CCN2CC3)cc1O (stereo unspecified) | 10 | 13 | -18 | -29 | -1 | -10 | . | .
CC[C@@H]1C[C@H]2CC[C@H](O2)[C@H](C)C(=O)O[C@@H](C)C[C@@H]2CC[C@@H](O2)[C@@H](C)C(=O)O[C@H](C)C[C@H]2CC[C@H](O2)[C@H](C)C(=O)O[C@@H](C)C[C@@H]2CC[C@@H](O2)[C@@H](C)C(=O)O1 | . | . | -9 | . | -1 | 85* | 24* | 72*
CCOC(=O)[C@]12Cc3cc(C)ccc3[C@H]1N(CCC(=O)OC)C(=O)c1ccccc12 | . | 8 | -4 | . | -6 | 23 | . | .
O=C1NC2C(=CC(O)C(O)C2O)c2cc3c(c(O)c21)OCO3 (stereo unspecified) | 94* | 97* | 68* | 96* | -4 | 91* | 25* | 84*

Screening data: PubChem, The Scripps Research Institute Molecular Screening Center
